Source: PubChem BioAssay AID853 (Columbia University Molecular Screening Center, 2007)
Among all 47,000 compounds or so, about 200 (0.43%) were called active. Roughly 1% stayed inconclusive and do not appear here.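 The calls were made as follows: active = inhibition of aggregate fluorescence above about 70%, also judged a hit by eye on the cell image (limit read from the data, passing the limit was not always enough); inconclusive = no rule stated for this call; inactive = not judged a hit on image review.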 The sample as a whole holds a higher share of actives than the screen did.

Experiment: clearance of mutant huntingtin inclusions, primary screen, imaging, HeLa Exon1htt(103Q)mCFP, confocal imaging (AID 853);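 also: cells exposed to compound for three days before fixation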
Settings: aggregate imaging, at 1.5 µM; fraction fluorescence in grains: measured here: aggregate grain fluorescence fraction, stronger effect = lower value; inhibition: stronger effect = higher value

SMILES	fraction fluorescence in grains	inhibition
N#Cc1ccc(Cn2cc(C(=O)c3ccco3)c3ccccc32)cc1	6.7	83.1% (active)
COc1ccc(CCn2c(O)c(C=NC3CC3)c(=O)[nH]c2=O)cc1OC	56	-52.1% (inactive)
CC(C)c1ccc(OCC(=O)N2CCN(C)CC2)c(Br)c1	48.9	-31% (inactive)
CCN1CCN(C(=O)Cc2coc3cc(C)cc(C)c23)CC1	24	-20.7% (inactive)
c1cc2c(cc1CCNC1CCCCCC1)OCO2	16.3	11.1% (inactive)
